Results from PubChem BioAssay.
Inconclusive results are not listed. Calls of active or inactive are those of the source.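 Rule for the calls, unless noted: active = binding below the plate cutoff, the plate median minus 3 SD, with a reading above zero; inconclusive = below the plate cutoff but reading exactly zero; inactive = the rest.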

Tests used:
[1] = rapamycin-like changes in RPL19A-GFP expression – cell-based, S. cerevisiae, multiplex flow cytometry, primary screen (AID 1862; in the data active = percent of DMSO control GFP below about 86%;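 note: lower values mimic rapamycin by blocking the RPL19A rise seen in DMSO cells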); conditions: S. cerevisiae RPL19A-GFP strain, flow cytometry fluorescence, 3 h; at 10 µM; stronger effect = lower value
[2] = TOR pathway GLN3 branch reporter MEP2-GFP changes – S. cerevisiae, multiplex flow cytometry, primary screen (AID 1867;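 active = GFP response, as percent of the DMSO control, above the screen-wide mean plus 3 SD, about 139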;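 note: median GFP channel fluorescence of barcode-gated MEP2-GFP cells measured by flow cytometry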); conditions: S. cerevisiae MEP2-GFP strain, 3 h, at 10 µM, stronger effect = higher value, 100% means same as DMSO wells
[3] = TOR pathway RTG branch CIT2 reporter changes – S. cerevisiae, GFP fusion, multiplex flow cytometry, primary screen (AID 1870;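 active = percent response above a set limit, the screen-wide mean plus 3 SD, cut at about 130% in these data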;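 note: barcoded CIT2-GFP strain pooled with four other GFP strains with rapamycin as positive control; median GFP fluorescence per well over plate mean of DMSO wells so 100% = DMSO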); conditions: S. cerevisiae CIT2-GFP expression, 3 h, at 10 µM, stronger effect = higher value
[4] = TOR pathway LAP4-GFP level changes – S. cerevisiae, multiplex flow cytometry, primary screen (AID 1873;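 active = GFP signal, as percent of the solvent control, above the screen mean plus 3 SD, about 149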); conditions: S. cerevisiae LAP4-GFP expression, 3 h, at 10 µM, stronger effect = higher value
[5] = yeast AGP1-GFP level changes, GLN3 branch – cell-based, multiplex flow cytometry, S. cerevisiae, primary screen (AID 1887;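 active = GFP signal above the screen-wide mean plus 3 SD, that is over about 124.5% of the solvent control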;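 note: AGP1-GFP fusion strain of S. cerevisiae within a five-strain barcoded multiplex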); conditions: 3 h, at 10 µM, stronger effect = higher value
[6] = reduced mouse 2C T cell binding to pMHC/ICAM-1 vesicles – MLPCN validation set, flow cytometry, LFA-1/ICAM-1 modulator project, pilot screen (AID 2523;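 active = response below a set limit, under 55% cells CD8-positive and vesicle-bound, and CD8 cells' 90th-percentile brightness under 279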;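 for vesicle binding response: mean PE anti-B7-1 fluorescence of CD8+ cells relative to row control; 100% = QL9-loaded vesicles with DMSO vehicle in the same plate row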); conditions: 2C mouse CD8+ T cells, at 7 µM, stronger effect = lower value; double positive events: measured here: CD8+/vesicle+ event percentage
[7] = molecular target: Integrin beta-1 (Homo sapiens) + Integrin alpha-4 (Homo sapiens) (UniProt P13612+P05556); test: alpha4beta1 integrin LIBS antibody binding reduction – U937 cells, HUTS-21 mAb, flow cytometry, validation set, VLA-4 allosteric modulator project, pilot screen (AID 2674;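 active = inhibition above 50%, about 3 SD of the validation set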;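 note: antibody binding induced by the VLA-4 ligand LDV present at three times its Kd; 0% = LDV ligand with antibody and no compound and 100% = antibody without LDV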); conditions: HUTS-21 LIBS mAb binding, at 6.7 µM, stronger effect = higher value, binding induced by LDV ligand
Sequence of Integrin beta-1 (Homo sapiens) + Integrin alpha-4 (Homo sapiens) (P05556 whole entry, looked up): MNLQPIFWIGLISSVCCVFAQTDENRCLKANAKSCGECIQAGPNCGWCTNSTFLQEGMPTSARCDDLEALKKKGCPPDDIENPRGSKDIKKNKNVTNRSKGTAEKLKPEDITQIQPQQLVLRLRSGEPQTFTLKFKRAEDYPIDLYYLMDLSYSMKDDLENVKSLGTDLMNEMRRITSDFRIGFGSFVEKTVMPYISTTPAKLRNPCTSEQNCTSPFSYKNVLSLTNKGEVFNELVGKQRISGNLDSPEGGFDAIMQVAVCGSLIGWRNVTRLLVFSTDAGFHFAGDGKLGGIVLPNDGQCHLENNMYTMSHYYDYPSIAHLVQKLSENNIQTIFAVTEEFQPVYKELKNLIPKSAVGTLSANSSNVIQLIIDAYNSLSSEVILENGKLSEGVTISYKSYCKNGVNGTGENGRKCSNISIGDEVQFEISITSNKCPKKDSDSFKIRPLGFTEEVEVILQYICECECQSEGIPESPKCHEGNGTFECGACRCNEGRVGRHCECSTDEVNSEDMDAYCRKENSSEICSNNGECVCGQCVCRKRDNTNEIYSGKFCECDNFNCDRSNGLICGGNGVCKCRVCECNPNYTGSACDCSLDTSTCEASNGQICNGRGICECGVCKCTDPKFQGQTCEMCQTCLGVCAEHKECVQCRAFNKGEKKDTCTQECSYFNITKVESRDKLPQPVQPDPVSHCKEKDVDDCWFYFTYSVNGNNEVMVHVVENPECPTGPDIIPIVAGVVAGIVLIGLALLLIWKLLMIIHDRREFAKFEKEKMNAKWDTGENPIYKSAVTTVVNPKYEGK
Sequence of Integrin beta-1 (Homo sapiens) + Integrin alpha-4 (Homo sapiens) (P13612 whole entry, looked up): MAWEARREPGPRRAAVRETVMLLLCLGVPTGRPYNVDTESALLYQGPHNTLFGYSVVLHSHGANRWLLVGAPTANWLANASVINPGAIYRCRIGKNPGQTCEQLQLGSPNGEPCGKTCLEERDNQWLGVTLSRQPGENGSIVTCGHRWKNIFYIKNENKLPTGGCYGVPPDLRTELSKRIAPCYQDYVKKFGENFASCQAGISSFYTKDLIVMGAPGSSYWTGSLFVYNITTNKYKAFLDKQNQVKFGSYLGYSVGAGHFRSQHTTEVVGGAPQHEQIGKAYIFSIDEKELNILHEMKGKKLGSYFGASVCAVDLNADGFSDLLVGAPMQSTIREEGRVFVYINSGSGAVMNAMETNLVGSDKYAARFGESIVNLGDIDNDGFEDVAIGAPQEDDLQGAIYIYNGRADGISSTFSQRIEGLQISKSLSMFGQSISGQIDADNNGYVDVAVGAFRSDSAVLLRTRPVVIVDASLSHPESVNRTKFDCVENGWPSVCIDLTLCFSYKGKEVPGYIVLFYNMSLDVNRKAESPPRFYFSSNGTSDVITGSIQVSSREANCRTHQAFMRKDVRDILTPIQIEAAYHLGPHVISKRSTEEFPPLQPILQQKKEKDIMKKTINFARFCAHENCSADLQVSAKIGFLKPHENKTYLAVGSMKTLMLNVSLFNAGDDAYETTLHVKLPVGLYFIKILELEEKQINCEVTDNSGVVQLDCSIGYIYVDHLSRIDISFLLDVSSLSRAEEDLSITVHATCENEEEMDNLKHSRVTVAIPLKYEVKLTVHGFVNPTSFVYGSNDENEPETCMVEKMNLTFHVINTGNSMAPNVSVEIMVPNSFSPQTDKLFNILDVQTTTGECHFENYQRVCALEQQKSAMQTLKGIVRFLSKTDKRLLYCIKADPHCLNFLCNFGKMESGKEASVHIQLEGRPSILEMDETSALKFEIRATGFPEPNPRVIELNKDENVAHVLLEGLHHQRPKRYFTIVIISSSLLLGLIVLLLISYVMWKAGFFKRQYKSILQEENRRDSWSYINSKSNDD

[8] = calorie-restriction mimetic ROS inhibitors, yeast – validation compound set, pilot screen (AID 2706;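 active = superoxide response below 65% of plate, a cut near 3 SD across the whole screen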;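 note: yeast exposed to compound for one week at 30 degrees C before staining; 100% = mean of all compound wells on the same plate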); conditions: S. cerevisiae aging, superoxide DHE fluorescence; at 10 µM; stronger effect = lower value
[9] = molecular target: Beta-adrenergic receptor kinase 1 (Homo sapiens) (UniProt P25098); test: GRK2 binders displacing RNA aptamer, biochemical, validation, human GRK2, bead flow cytometry (AID 488806;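 active = aptamer binding inhibition above 30%, about 3 SD of noise from non-fluorescent compounds; inactive = inhibition at or below 30%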); conditions: bead-bound GRK2, FAM-aptamer displacement, at 10 µM, stronger effect = higher value
Sequence of Beta-adrenergic receptor kinase 1 (Homo sapiens) (P25098 whole entry, looked up): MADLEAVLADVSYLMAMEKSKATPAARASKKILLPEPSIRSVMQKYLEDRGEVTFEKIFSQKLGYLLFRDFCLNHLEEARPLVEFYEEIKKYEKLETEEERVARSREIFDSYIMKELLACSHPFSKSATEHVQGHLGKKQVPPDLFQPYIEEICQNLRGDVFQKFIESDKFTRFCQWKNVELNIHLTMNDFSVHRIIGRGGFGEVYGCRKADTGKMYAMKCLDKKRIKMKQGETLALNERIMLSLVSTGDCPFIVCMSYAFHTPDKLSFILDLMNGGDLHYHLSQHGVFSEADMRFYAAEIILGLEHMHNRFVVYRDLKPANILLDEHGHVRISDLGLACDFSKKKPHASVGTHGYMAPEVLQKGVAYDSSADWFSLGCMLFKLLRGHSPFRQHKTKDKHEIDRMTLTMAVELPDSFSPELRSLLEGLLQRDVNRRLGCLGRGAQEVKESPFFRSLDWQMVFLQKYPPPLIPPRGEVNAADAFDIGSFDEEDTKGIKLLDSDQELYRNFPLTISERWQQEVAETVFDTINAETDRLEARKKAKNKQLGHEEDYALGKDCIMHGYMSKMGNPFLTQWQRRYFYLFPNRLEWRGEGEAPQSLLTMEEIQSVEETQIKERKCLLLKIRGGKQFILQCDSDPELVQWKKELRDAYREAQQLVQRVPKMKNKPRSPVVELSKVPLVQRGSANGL

[10] = molecular target: Beta-2 adrenergic receptor (Homo sapiens) (UniProt P07550); test: agonist-induced loss of surface beta2AR – cell-based, FAP fluorogen, flow cytometry, validation set, pilot screen (AID 504459;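 active = percent response above 42, roughly 3 SD of non-fluorescent test compounds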;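 note: agonist-driven loss of surface beta2AR via internalization measured by FAP dye flow cytometry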); conditions: Am2.2-beta2AR cells, at 10 µM, stronger effect = higher value
Sequence of Beta-2 adrenergic receptor (Homo sapiens) (P07550 whole entry, looked up): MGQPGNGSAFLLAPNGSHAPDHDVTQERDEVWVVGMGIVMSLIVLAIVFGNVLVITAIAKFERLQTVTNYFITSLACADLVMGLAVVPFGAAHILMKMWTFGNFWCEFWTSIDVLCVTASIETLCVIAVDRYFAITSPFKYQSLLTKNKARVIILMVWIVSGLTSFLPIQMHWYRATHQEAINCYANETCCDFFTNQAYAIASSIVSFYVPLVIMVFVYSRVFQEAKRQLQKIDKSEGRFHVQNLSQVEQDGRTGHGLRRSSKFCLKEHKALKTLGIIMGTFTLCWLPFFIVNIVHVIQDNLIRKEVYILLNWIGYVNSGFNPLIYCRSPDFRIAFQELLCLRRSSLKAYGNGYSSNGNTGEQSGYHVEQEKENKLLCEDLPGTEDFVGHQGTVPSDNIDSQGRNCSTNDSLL

[11] = molecular target: AP-2 complex subunit beta (Homo sapiens) (UniProt P63010); test: beta-arrestin/AP2 interaction blockers – biochemical, validation set, GST-AP2 beads, flow cytometry, pilot screen (AID 504541;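 active = inhibition above 54%, about 3 SD of non-fluorescent compounds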;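 note: AP2 carries R879A mutation and is captured from E. coli lysate; bead-bound FITC arrestin peptide fluorescence measuring arrestin peptide binding to AP2; 0% = DMSO wells and 100% = excess unlabeled arrestin peptide control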); conditions: FITC arrestin peptide, at 10 µM, stronger effect = higher value, AP2 beta2 appendage fragment, R879A mutant
Sequence of AP-2 complex subunit beta (Homo sapiens) (P63010 whole entry, looked up, the tested form may be a part, one chain of several): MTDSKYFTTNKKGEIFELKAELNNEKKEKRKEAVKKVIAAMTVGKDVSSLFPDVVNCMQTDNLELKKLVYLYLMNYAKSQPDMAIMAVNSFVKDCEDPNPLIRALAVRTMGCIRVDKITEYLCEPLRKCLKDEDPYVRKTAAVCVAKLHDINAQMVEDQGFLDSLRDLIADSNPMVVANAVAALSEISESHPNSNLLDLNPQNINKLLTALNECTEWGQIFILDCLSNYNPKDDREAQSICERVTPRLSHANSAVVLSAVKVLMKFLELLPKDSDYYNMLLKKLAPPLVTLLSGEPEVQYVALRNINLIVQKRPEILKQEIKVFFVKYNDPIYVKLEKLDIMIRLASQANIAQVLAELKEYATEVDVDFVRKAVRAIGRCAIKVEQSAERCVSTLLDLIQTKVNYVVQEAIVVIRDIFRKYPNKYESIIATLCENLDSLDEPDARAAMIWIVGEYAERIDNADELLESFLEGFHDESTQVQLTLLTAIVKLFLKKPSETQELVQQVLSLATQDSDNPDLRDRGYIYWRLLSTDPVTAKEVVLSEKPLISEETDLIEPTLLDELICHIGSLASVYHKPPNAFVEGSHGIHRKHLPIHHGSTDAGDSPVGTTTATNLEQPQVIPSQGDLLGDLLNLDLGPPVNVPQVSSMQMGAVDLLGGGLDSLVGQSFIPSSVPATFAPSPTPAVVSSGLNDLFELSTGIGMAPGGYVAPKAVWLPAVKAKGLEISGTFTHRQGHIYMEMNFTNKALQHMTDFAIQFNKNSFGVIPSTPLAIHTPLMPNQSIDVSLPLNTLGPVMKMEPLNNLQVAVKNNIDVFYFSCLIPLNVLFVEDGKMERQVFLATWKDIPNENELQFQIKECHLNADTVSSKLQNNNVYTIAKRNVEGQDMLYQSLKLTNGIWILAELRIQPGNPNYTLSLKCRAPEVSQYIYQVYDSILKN

[12] = cytosolic pH regulators acting via V-ATPase – S. cerevisiae, pHLuorin, HTS validation (AID 504600; in the data active = response above about 15%;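 note: plate controls were DMSO for no effect and reference compound for full effect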); conditions: V-ATPase proton transport, at 10 µM, stronger effect = higher value
[13] = test system: anti-desmoglein-3 scFv antibody binding to human DSG3; test: blockers of pathogenic pemphigus antibody–desmoglein-3 binding – biochemical, validation compound set, bead-based, flow cytometry, pilot screen (AID 588368); conditions: Protein G beads, DSG3-Fc, scFv-GFP binding, at 10 µM, stronger effect = lower value;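 note: signal is the median channel fluorescence of bead-bound GFP antibody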
[14] = Nile Red efflux blockade in pump-expressing yeast – validation compound set, multiplex, phenotypic, pilot screen (AID 588506;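 active = efflux inhibition above 0.42, the validation set average plus 4 SD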;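 note: Nile Red retained in cells so higher fluorescence means more efflux inhibition; 0 = negative control wells and 1 = enniatin B 25 µM full block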); conditions: S. cerevisiae pump-expressing triplex, Nile Red efflux flow cytometry; at 10 µM; stronger effect = higher value; the pumps come from Candida albicans
[15] = molecular target: ATP-binding cassette sub-family B member 6 (Homo sapiens) (UniProt Q9NP58); test: blockers of ABCB6-driven porphyrin uptake – K562-ABCB6 cells, flow cytometry, validation set, pilot screen (AID 588550;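 active = inhibition above the screen-wide mean plus 3 SD, about 51%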;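 note: 0% = DMSO wells and 100% = benzethonium chloride 70 µM positive control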); conditions: K562-ABCB6 porphyrin accumulation, 1 h, at 10 µM, stronger effect = higher value
Sequence of ATP-binding cassette sub-family B member 6 (Homo sapiens) (Q9NP58 whole entry, looked up): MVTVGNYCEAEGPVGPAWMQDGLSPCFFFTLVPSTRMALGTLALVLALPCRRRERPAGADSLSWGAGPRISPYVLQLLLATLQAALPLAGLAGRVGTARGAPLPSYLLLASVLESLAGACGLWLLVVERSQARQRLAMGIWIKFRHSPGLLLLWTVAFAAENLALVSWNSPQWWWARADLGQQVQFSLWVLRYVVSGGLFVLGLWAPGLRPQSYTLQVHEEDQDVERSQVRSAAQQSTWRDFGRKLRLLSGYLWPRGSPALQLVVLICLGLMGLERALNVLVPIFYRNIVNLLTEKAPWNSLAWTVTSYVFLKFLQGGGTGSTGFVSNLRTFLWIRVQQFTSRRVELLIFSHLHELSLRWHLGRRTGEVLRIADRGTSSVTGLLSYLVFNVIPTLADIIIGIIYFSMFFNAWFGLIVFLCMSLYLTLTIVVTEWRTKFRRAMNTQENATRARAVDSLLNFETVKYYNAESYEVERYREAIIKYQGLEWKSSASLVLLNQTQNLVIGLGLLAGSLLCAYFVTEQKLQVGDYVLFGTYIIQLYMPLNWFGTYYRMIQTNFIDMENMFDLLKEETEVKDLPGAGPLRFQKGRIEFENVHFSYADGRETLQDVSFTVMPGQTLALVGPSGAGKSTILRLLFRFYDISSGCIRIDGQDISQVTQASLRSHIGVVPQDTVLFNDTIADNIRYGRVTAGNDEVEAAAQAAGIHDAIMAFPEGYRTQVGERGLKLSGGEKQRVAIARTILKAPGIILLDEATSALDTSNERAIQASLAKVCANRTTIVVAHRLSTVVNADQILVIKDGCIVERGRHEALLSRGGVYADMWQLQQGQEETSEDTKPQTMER

[16] = AML differentiation inducers, ER-HoxA9 marrow cells – cell-based, GFP/MAC1 double positive, flow cytometry, validation set, primary screen (AID 588685;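 active = differentiation response of at least 50%, scaled between solvent and reference control, from cells with both markers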;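 note: compound exposure lasts four days before antibody staining and flow analysis; 0% = DMSO wells and 100% = 5 µM fulvestrant positive control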); conditions: stronger effect = higher value, normalized: vehicle 0, fulvestrant 100

| SMILES | percent of DMSO control GFP [1] | GFP response vs DMSO [2] | percent response of DMSO control [3] | GFP response vs DMSO [4] | GFP response, % of DMSO [5] | double positive events [6] [%] | vesicle binding response [6] | inhibition [7] | superoxide response (% of plate) [8] | aptamer binding inhibition [9] | response [10] | inhibition [11] | response [12] | binding (% of control) [13] | efflux inhibition (fraction of control) [14] | inhibition [15] | differentiation response [16] |
| --- | --- | --- | --- | --- | --- | --- | --- | --- | --- | --- | --- | --- | --- | --- | --- | --- | --- |
| c1ccc(SSc2ccccc2)cc1 | 105% (inactive) | 108% (inactive) | 118% (inactive) | 96.6% (inactive) | 103% (inactive) | 62.9 | 301% (inactive) | -0.45% (inactive) | 93.6% (inactive) | 2% (inactive) | 1.12% (inactive) | -24.5% (inactive) | 3.24% (inactive) | 93.5% (inactive) | -0.04 (inactive) | -6% (inactive) | -2.69% (inactive) |
| CC(C)N(Cc1nccn1C)C(=O)CC1C(=O)NCCN1Cc1ccccc1C(F)(F)F (stereo not given) | 102% (inactive) | 98.7% (inactive) | 102% (inactive) | 97% (inactive) | 103% (inactive) | 71.7 | 182% (inactive) | 4.27% (inactive) | 82.9% (inactive) | -2% (inactive) | 2.35% (inactive) | -0.01% (inactive) | -1.67% (inactive) | 102% (inactive) | -0.5 (inactive) | 6% (inactive) | -0.18% (inactive) |
| Cc1coc2cc3oc(=O)c(CCC(=O)O)c(C)c3cc12 | 95.4% (inactive) | 101% (inactive) | 92% (inactive) | 147% (inactive) | 86.8% (inactive) | 58.9 | 223% (inactive) | -11.3% (inactive) | 109% (inactive) | 1% (inactive) | -0.85% (inactive) | 20.5% (inactive) | -3.3% (inactive) | 106% (inactive) | -0.17 (inactive) | 6% (inactive) | -2.4% (inactive) |
| COc1ccccc1OCC(=O)O | 96.3% (inactive) | 107% (inactive) | 98.6% (inactive) | 122% (inactive) | 103% (inactive) | 61.5 | 167% (inactive) | 3.67% (inactive) | 106% (inactive) | -3% (inactive) | -4.79% (inactive) | -3.11% (inactive) | -0.38% (inactive) | 99.3% (inactive) | -0.06 (inactive) | 6% (inactive) | -26.4% (inactive) |
| CC1=CC(=O)c2ccccc2C1=O | 101% (inactive) | 104% (inactive) | 94.5% (inactive) | 94.8% (inactive) | 91.1% (inactive) | 60.8 | 105% (inactive) | -5.11% (inactive) | 108% (inactive) | 1% (inactive) | 22.2% (inactive) | -9.12% (inactive) | 1.78% (inactive) | 102% (inactive) | -0.21 (inactive) | 1% (inactive) | 14.4% (inactive) |
| OCCN1CCN(CCCN2c3ccccc3Sc3ccc(C(F)(F)F)cc32)CC1 | 104% (inactive) | 104% (inactive) | 92.5% (inactive) | 101% (inactive) | 115% (inactive) | 62.1 | 176% (inactive) | 70.4% (active) | 90.7% (inactive) | -4% (inactive) | 26.4% (inactive) | 13.1% (inactive) | 0.87% (inactive) | 111% (inactive) | -0.04 (inactive) | 11% (inactive) | 0.92% (inactive) |
| CC(=O)Nc1c(I)c(NC(C)=O)c(I)c(C(=O)O)c1I | 89.3% (inactive) | 123% (inactive) | 104% (inactive) | 78.1% (inactive) | 94% (inactive) | 58.9 | 171% (inactive) | 10.3% (inactive) | 103% (inactive) | -1% (inactive) | -8.3% (inactive) | 2.48% (inactive) | 1.06% (inactive) | 95% (inactive) | 0.12 (inactive) | 9% (inactive) | 2.46% (inactive) |
| COc1ccc(CNCCC(c2ccc(F)cc2)c2ccc(OC(C)C)cc2)cc1OC (stereo not given) | 97.9% (inactive) | 105% (inactive) | 105% (inactive) | 119% (inactive) | 110% (inactive) | 66.1 | 227% (inactive) | 64.5% (active) | 91.3% (inactive) | -14% (inactive) | 24.3% (inactive) | 38.1% (inactive) | 0.54% (inactive) | 113% (inactive) | -0.04 (inactive) | -1% (inactive) | 2.89% (inactive) |
| O=c1[nH]c(=O)n([C@H]2C[C@H](O)[C@@H](CO)O2)cc1C(F)(F)F | 103% (inactive) | 101% (inactive) | 97.8% (inactive) | 94% (inactive) | 94.8% (inactive) | 58.6 | 48.9% (inactive) | -11.9% (inactive) | 108% (inactive) | 1% (inactive) | -1.49% (inactive) | 13.9% (inactive) | -1.8% (inactive) | 100% (inactive) | 0.02 (inactive) | 1% (inactive) | -1.71% (inactive) |
| CC(C)(C)n1c(=O)[nH]c2c(c1=O)CCC2 | 105% (inactive) | 103% (inactive) | 98.3% (inactive) | 113% (inactive) | 110% (inactive) | 61.8 | 205% (inactive) | 8.25% (inactive) | 98.5% (inactive) | 0% (inactive) | -17.6% (inactive) | 66.2% (active) | 7.46% (inactive) | 100% (inactive) | 0.08 (inactive) | -3% (inactive) | -12.9% (inactive) |
